Each structure is given as a SMILES string. “And” between values parts separate entries of the source, which are not always exact repeats. Identical values can stand only once. Where a structure was tested more than once in an assay, its records may differ in their call. The source made the active and inactive calls. How the source made its calls: active means hit-call score of the fitted dose curve at least 0.9, where 1 is the maximum; inactive means score below 0.9.

Read-out in experiment [1]: Vascular endothelial growth factor receptor 2 (Homo sapiens) (UniProt P35968)
As to the kind of experiment: BSK_4H_VEGFRII: BioMAP Diversity Plus: 4H Assay for Vascular endothelial growth factor receptor 2 (VEGFR2) Biomarker Activity (AID 2283031). Particulars: primary human endothelial cells (HUVEC); actives raise or lower the signal. An outline of the steps: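 HUVEC (human primary), 4H system; 24 h post-dose; VEGFRII by ELISA; bidirectional curve fit vs DMSO baseline; gain or loss of signal scored.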

Read-out in experiment [2]: Human Leukocyte Antigen - DR isotype (HLADR), HLA-DRA (gene 3122)
Kind of experiment: BSK_BE3C_HLADR: BioMAP Diversity Plus: BE3C Assay for Human Leukocyte Antigen - DR isotype (HLADR) Biomarker Activity (AID 2283032). The following applies: primary human bronchial epithelial cells; actives raise or lower the signal. An outline of the steps:
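Signal came from an ELISA for HLA-DR in human bronchial epithelial primary cells harvested 24 h after treatment; gain- and loss-of-signal fitting used DMSO controls as reference.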

Read-out in experiment [3]: Vascular cell adhesion molecule 1 (VCAM1), VCAM1 (gene 7412)
Kind of experiment: BSK_4H_VCAM1: BioMAP Diversity Plus: 4H Assay for Vascular cell adhesion molecule 1 (VCAM1) Biomarker Activity (AID 2283033).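 On outcome: cell-surface VCAM-1 protein measured by ELISA.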 Particulars: primary human endothelial cells (HUVEC); actives raise or lower the signal. An outline of the steps: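 Endpoint derived from bidirectional fitting against DMSO controls of VCAM-1 ELISA signal in umbilical vein endothelial cells sampled at 24 h following treatment.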

Read-out in experiment [4]: Interferon-gamma inducible Protein 10 (IP10), CXCL10 (gene 3627)
Kind of experiment: BSK_BE3C_IP10: BioMAP Diversity Plus: BE3C Assay for Interferon-gamma inducible Protein 10 (IP10) Biomarker Activity (AID 2283034). Particulars: primary human bronchial epithelial cells; actives raise or lower the signal. An outline of the steps:
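Using primary human bronchial epithelial cultures, the assay captures IP-10 by ELISA one day (24 h) after exposure. Parallel SRB staining of total protein flags overt cytotoxicity. Fits run bidirectionally relative to DMSO.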

Read-out in experiment [5]: Monokine induced gamma interferon (MIG), CXCL9 (gene 4283)
As to the kind of experiment: BSK_BE3C_MIG: BioMAP Diversity Plus: BE3C Assay for Monokine induced gamma interferon (MIG) Biomarker Activity (AID 2283035).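 Further: MIG protein measured by ELISA in BE3C cultures after 24 h of dosing.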 Particulars: primary human bronchial epithelial cells; actives raise or lower the signal. An outline of the steps: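 MIG level was determined by ELISA after 24 h chemical treatment of primary human bronchial epithelial cells. Values were fitted bidirectionally with DMSO as the negative control and activity baseline.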

Read-out in experiment [6]: Transforming growth factor beta 1 (TGFb1), TGFB1 (gene 7040)
As to the kind of experiment: BSK_BE3C_TGFb1: BioMAP Diversity Plus: BE3C Assay for Transforming growth factor beta 1 (TGFb1) Biomarker Activity (AID 2283036;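 further: TGF-b1 protein level measured by ELISA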). Particulars: primary human bronchial epithelial cells; actives raise or lower the signal. An outline of the steps:
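In this human primary bronchial epithelial system, an ELISA quantified TGF-b1 one day after dosing. Endpoint changes in either direction were fitted relative to DMSO.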

Read-out in experiment [7]: Plasminogen activator inhibitor-1 (PAI1), SERPINE1 (gene 5054)
Kind of experiment: BSK_BE3C_PAI1: BioMAP Diversity Plus: BE3C Assay for Plasminogen activator inhibitor-1 (PAI1) Biomarker Activity (AID 2283037). The following applies: primary human bronchial epithelial cells; actives raise or lower the signal. An outline of the steps:
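PAI-1 biomarker levels in treated human bronchial epithelial cells are determined by ELISA at 24 h. Both increases and decreases relative to DMSO are fitted.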

Read-out in experiment [8]: urokinase plasminogen activator (uPA), PLAU (gene 5328)
Kind of experiment: BSK_BE3C_uPA: BioMAP Diversity Plus: BE3C Assay for urokinase plasminogen activator (uPA) Biomarker Activity (AID 2283038).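 Further: uPA protein level quantified by ELISA in cell cultures; uPA read one day after compound addition.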 Particulars: primary human bronchial epithelial cells; actives raise or lower the signal. An outline of the steps:
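ELISA read-out of uPA in human lung primary bronchial epithelial cultures, 24 h post-dosing. Gain or loss of signal fitted bidirectionally relative to DMSO baseline; cytotoxicity checked in parallel cultures via SRB total protein stain.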

Read-out in experiment [9]: Urokinase-type plasminogen activator receptor (uPAR), PLAUR (gene 5329)
Kind of experiment: BSK_BE3C_uPAR: BioMAP Diversity Plus: BE3C Assay for Urokinase-type plasminogen activator receptor (uPAR) Biomarker Activity (AID 2283039).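 Further: uPAR protein level measured by ELISA on the cells; cells exposed to compound for one day before measurement.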 Particulars: primary human bronchial epithelial cells; actives raise or lower the signal. An outline of the steps: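 A uPAR ELISA serves as the readout, taken 24 h after treating primary human bronchial epithelial cells. Responses in either direction are fitted against DMSO, which defines baseline activity.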

Read-out in experiment [10]: Interleukin-6 (IL6), IL6 (gene 3569)
As to the kind of experiment: BSK_CASM3C_IL6: BioMAP Diversity Plus: CASM3C Assay for Interleukin-6 (IL6) Biomarker Activity for (AID 2283040). Particulars: primary human coronary artery smooth muscle cells; actives raise or lower the signal.

Read-out in experiment [11]: Tissue plasminogen activator (tPA), PLAT (gene 5327)
Kind of experiment: BSK_BE3C_tPA: BioMAP Diversity Plus: BE3C Assay for Tissue plasminogen activator (tPA) Biomarker Activity (AID 2283041).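 On outcome: tPA level quantified by ELISA one day after compound addition.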 The following applies: primary human bronchial epithelial cells; actives raise or lower the signal. An outline of the steps: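 Bidirectional curve fitting relative to DMSO defined activity, with tPA detected by ELISA in chemically treated human bronchial epithelial primary cells at 24 hours.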

Read-out in experiment [12]: Interleukin-8 (IL8), CXCL8 (gene 3576)
As to the kind of experiment: BSK_CASM3C_IL8: BioMAP Diversity Plus: CASM3C Assay for Interleukin-8 (IL8) Biomarker Activity (AID 2283042).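 Further: IL-8 protein level quantified by ELISA.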 Particulars: primary human coronary artery smooth muscle cells; actives raise or lower the signal.

Read-out in experiment [13]: Human Leukocyte Antigen - DR isotype (HLADR), HLA-DRA (gene 3122)
As to the kind of experiment: BSK_CASM3C_HLADR: BioMAP Diversity Plus: CASM3C Assay for Human Leukocyte Antigen - DR isotype (HLADR) Biomarker Activity (AID 2283043).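 Further: cell-surface HLA-DR protein level quantified by ELISA.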 The following applies: primary human coronary artery smooth muscle cells; actives raise or lower the signal.

Read-out in experiment [14]: Macrophage colony-stimulating factor (MCSF), CSF1 (gene 1435)
Kind of experiment: BSK_CASM3C_MCSF: BioMAP Diversity Plus: CASM3C Assay for Macrophage colony-stimulating factor (MCSF) Biomarker Activity (AID 2283044).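 Further: M-CSF protein amount quantified by ELISA after 24 h exposure.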 The following applies: primary human coronary artery smooth muscle cells; actives raise or lower the signal.

Read-out in experiment [15]: Low-density lipoprotein receptor (LDLR), LDLR (gene 3949)
As to the kind of experiment: BSK_CASM3C_LDLR: BioMAP Diversity Plus: CASM3C Assay for Low-density lipoprotein receptor (LDLR) Biomarker Activity (AID 2283045).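 Further: LDLR protein level on the cell surface quantified by ELISA.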 Particulars: primary human coronary artery smooth muscle cells; actives raise or lower the signal.

Read-out in experiment [16]: Monocyte Chemoattractant Protein-1 (MCP1), CCL2 (gene 6347)
As to the kind of experiment: BSK_CASM3C_MCP1: BioMAP Diversity Plus: CASM3C Assay for Monocyte Chemoattractant Protein-1 (MCP1) Biomarker Activity (AID 2283046).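 Further: MCP-1 level quantified by ELISA 24 h after dosing.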 The following applies: primary human coronary artery smooth muscle cells; actives raise or lower the signal.

Experiment [17] can be described thus: BSK_CASM3C_Proliferation: Cell Proliferation Assessment in the BioMAP Diversity Plus: CASM3C Assay (AID 2283047).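 Further: sulforhodamine B total protein stain as relative cell number at 560 nm; sub-confluent cells exposed 48 h before staining; fitted both ways against DMSO so gain or loss of cell number.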 Particulars: primary human coronary artery smooth muscle cells.
Read-out in experiment [18]: Monokine induced gamma interferon (MIG), CXCL9 (gene 4283)
Kind of experiment: BSK_CASM3C_MIG: BioMAP Diversity Plus: CASM3C Assay for Monokine induced gamma interferon (MIG) Biomarker Activity (AID 2283048).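 Further: MIG protein level measured by ELISA.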 The following applies: primary human coronary artery smooth muscle cells; actives raise or lower the signal.

Read-out in experiment [19]: serum amyloid A (SAA), SAA1 (gene 6288)
As to the kind of experiment: BSK_CASM3C_SAA: BioMAP Diversity Plus: CASM3C Assay for serum amyloid A (SAA) Biomarker Activity (AID 2283049).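 Further: SAA protein level quantified by ELISA.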 The following applies: primary human coronary artery smooth muscle cells; actives raise or lower the signal.

Experiment [20] in a line: BSK_CASM3C_SRB: Viability Assessment in the BioMAP Diversity Plus: CASM3C Assay (AID 2283050).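 Further: cells exposed to compound for 24 h.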 Particulars: primary human coronary artery smooth muscle cells.

`Cc1ccc([N+](=O)[O-])cc1C`: the result in experiment [1], in [2], in experiment [3], in experiment [4], in experiment [5] and in experiment [6] was inactive. The result in experiment [7], in experiment [8], in experiment [9], in experiment [10], in [11] and in experiment [12] was inactive. The outcome in experiment [13], in experiment [14], in experiment [15], in experiment [16], in experiment [17] and in experiment [18] was inactive. For the same compound, the result in experiment [19] and in [20] was inactive.
Regarding `Cc1ccc(O)cc1C`, the result in experiment [1], in experiment [2], in [3], in [4], in experiment [5] and in experiment [6] was inactive. Moreover, the result in [7], in experiment [8], in experiment [9], in experiment [10], in [11] and in experiment [12] was inactive. Besides, the result in experiment [13], in [14], in experiment [15], in experiment [17], in experiment [18] and in experiment [19] was inactive. Further, the outcome in [20] was inactive. The AC50 in [16] was 0.658 µM (active).
As to `Nc1cc2c3c(c1)C(c1ccccc1)=N[C@@H](NC(=O)c1cccnc1)C(=O)N3CC2`, the outcome in experiment [1], in [2], in experiment [3], in [4], in experiment [5] and in experiment [6] was inactive. For the same compound, the result in experiment [7], in experiment [8], in experiment [9], in experiment [10], in experiment [11] and in experiment [12] was inactive. In addition, the result in experiment [13], in experiment [14], in experiment [15], in experiment [16], in experiment [17] and in experiment [18] was inactive. For the same compound, the result in [19] and in [20] was inactive.
As to `C=CC(=O)OCC(F)(F)C(F)F`, the outcome in [1], in experiment [2], in experiment [4], in [5], in [7] and in experiment [8] was inactive. For the same compound, the outcome in experiment [9], in experiment [10], in [11], in experiment [12], in experiment [15] and in [16] was inactive. Also, the result in experiment [19] was inactive. The concentration at half-maximal activity (AC50) in experiment [2] is 44.9 µM (active); in experiment [3], 38.9 µM (active) and 30 µM (active); in [10], 22.9 µM (active); in experiment [11] it was 14.9 µM (active); in experiment [13], 36.3 µM (active) and 38.8 µM (active); in [14], 30 µM (active) and 18.2 µM (active). For the same compound, the half-maximal activity concentration (AC50) in [17] is 30 µM (active); in experiment [18], 30 µM (active) and 16.9 µM (active); in [19], 30 µM (active); in experiment [20], 39.8 µM (active) and 43.6 µM (active).
For the compound `c1cc2c3c(cccc3c1)CC2`, the outcome in [1], in [2], in experiment [3], in experiment [4], in experiment [5] and in experiment [6] was inactive. For the same compound, the outcome in experiment [7], in experiment [8], in [9], in [10], in [11] and in [12] was inactive. In addition, the outcome in [13], in experiment [14], in experiment [15], in [16], in experiment [17] and in [18] was inactive. The result in experiment [19] and in experiment [20] was inactive.
As to `c1ccc2c(c1)sc1ccccc12`, the outcome in [1], in experiment [2], in experiment [3], in experiment [4], in [5] and in experiment [6] was inactive. The result in [7], in experiment [8], in experiment [9], in experiment [10], in experiment [11] and in experiment [12] was inactive. Also, the result in [13], in experiment [14], in [15], in experiment [16], in [17] and in experiment [18] was inactive. The result in [19] and in [20] was inactive.

One may read the AC50 as the midpoint of the concentration-response curve, whichever way the signal moves.

These data come from PubChem BioAssay (EPA / NIEHS).
